# Hit rate of the full screen: of about 51,000 compounds, about 600 (1.2%) were called active. About 2% were inconclusive and are not listed. No stated cut-off is given here; in the data, active means potency below about 11 µM; inconclusive means mostly about 12 µM to 25 µM; inactive means weaker than that;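 the screen sought inhibitors and activators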. The entries come from a sample that favours actives as a whole.
# Test system: pyruvate kinase (Bacillus stearothermophilus)
# Experiment: Pyruvate Kinase
# Conditions: purified pyruvate kinase, luminescence ATP production; ribose 5-phosphate activator present at AC10
# Protocol: Pyruvate kinase (partially purified from Bacillus stearothermophilus) was assayed for its ability to generate ATP from ADP using phosphoenolpyruvate (PEP) as a substrate. ATP generation was detected in a coupled reaction by luciferase-mediated luminescence, an ATP-dependent process. Pyruvate kinase substrates, PEP and ADP, were present in the assay at Km and […]-fold below Km respectively. The enzyme was assayed at an intermediate level of activity to screen for inhibitors and activators. In addition, ribose 5 phosphate, a positive modulator of pyruvate kinase, was included in the assay at AC10 in order to identify possible potentiators.
# NCGC Assay Protocol Summary:
# Three uL of substrate mix (final concentration, 50 mM imidazole pH 7.2, 50 mM KCl, 7 mM MgCl2, 2 mM PEP, 0.1 mM ADP, 0.7 nM ribose 5 phosphate, 0.01% Tween 20, 0.05% BSA) was dispensed into 1536 well plates. 23 nL of compound were delivered by a pin tool and 1 uL of enzyme mix (final concentration, 10 nM pyruvate kinase, 50 mM imidazole pH 7.2, 0.05% BSA) was added. After centrifugation at 1000 rpm for less than a minute, plates were incubated at room temperature for 2 hours. Three uL of detection and kinase stop mix (PKLight, Cambrex) was added, the plates centrifuged, and luminescence read by a ViewLux (Perkin Elmer) at 5 second exposure/plate. Data were normalized to the controls for AC100 stimulation (5 uM ribose 5 phosphate) and to AC100 inhibition (110 uM luteolin).
# Potency means the concentration at half of the fitted maximal effect.
row,Structure (SMILES),Potency
1,CC(C(=O)N1CCOCC1)N1c2cccc3cccc(c23)S1(=O)=O (stereo not drawn),1.8 µM (active)
2,CCOC(=O)N1CCN(CC(=O)c2c(C)[nH]c3ccccc23)CC1,> 57 µM (inactive)
3,CCc1ccccc1NC(=O)CSc1nnc([C@@H](NC(=O)OC(C)(C)C)C(C)CC)o1 (stereo partly drawn),> 57 µM (inactive)
4,C=CCn1c(C)cc(C(=O)CN2C(=O)c3ccccc3C2=O)c1C,5.37 µM (active)
5,COc1cccc(N(CC(=O)NC2CCCC2)C(=O)Cn2nnc(-c3ccc(C)cc3)n2)c1,> 57 µM (inactive)
6,CCN(CC)S(=O)(=O)c1cccc(C(=O)NCC(=O)OCC(=O)NCc2ccccc2)c1,> 57 µM (inactive)
7,COc1cc(OC)cc(C(=O)Nc2ccc(-c3nc4ccccc4o3)c(O)c2)c1,> 57 µM (inactive)
8,CCCc1cc(=O)oc2c(C)c(O)c(CN3CCCCC3)cc12,> 25.6 µM (inactive)
9,CC(NCCO)C(=O)C12CC3CC(CC(C3)C1)C2 (stereo not drawn),> 57 µM (inactive)
10,CC(C)n1c(SCC(=O)Nc2ccccc2N2CCCCC2)nc2c1c(=O)n(C)c(=O)n2C,> 57 µM (inactive)
11,Cc1noc(NS(=O)(=O)c2ccc(NC(=O)C34CCC(CC3)C4)cc2)c1C,> 57 µM (inactive)
12,CC1CCN(C(=O)Cn2cc(C(=O)c3ccco3)c3ccccc32)CC1,> 57 µM (inactive)
13,O=C(c1ccccc1)N1CCN(C(=O)N2CCCCC2)CC1,> 57 µM (inactive)
14,CCc1cc2c(=O)c(-c3ccon3)c(N)oc2cc1OC,4.26 µM (active)
15,COc1ccc(OC)c2c(N)c(C#N)c(C(F)(F)C(F)(F)F)nc12,> 25.6 µM (inactive)
16,CCC(=O)N(Cc1cc2cc(OC)ccc2[nH]c1=O)c1ccccc1C,> 57 µM (inactive)
17,N#Cc1nc(COc2ccc(-c3ccccc3)cc2)oc1NCc1cccnc1,> 57 µM (inactive)
18,Cc1cccc(NC(=O)c2ccccc2NC(=O)C(C)(C)C)n1,> 57 µM (inactive)
19,Cn1c(=O)n(CCc2ccccc2)c(=O)c2c1nc1n2CCCN1c1ccccc1,> 57 µM (inactive)
20,Cc1nn(CC(=O)Nc2ccc3c(c2)nc(CN2CCCCC2)n3C)c(=O)c2ccccc12,> 57 µM (inactive)
21,COc1ccccc1C(=O)Oc1ccc(N2C(=O)CCC2=O)cc1,> 57 µM (inactive)
22,O=C(NCc1ccco1)c1ccc(CS(=O)(=O)Cc2ccc(F)cc2)o1,> 57 µM (inactive)
23,Cc1cc(NC(=O)CSc2nnc(-c3ccc(Cl)s3)o2)no1,> 57 µM (inactive)
24,Fc1ccccc1OCCCCn1cncn1,> 57 µM (inactive)
25,Clc1ccc(CSc2nnc([C@@H]3CCCN3)o2)cc1,> 57 µM (inactive)

row,Structure (SMILES),Potency
1,COC(=O)C(CC(=O)Nc1cc(C)ccc1C)Nc1ccccc1OC (stereo not drawn),> 57 µM (inactive)
2,COc1ccc(N(Cc2cc3cc(OC)ccc3[nH]c2=O)S(C)(=O)=O)cc1,7.73 µM (active)
3,COc1ccc(OC)c(N=Cc2c(O)[nH]c3ccccc23)c1,> 57 µM (inactive)
4,CNC(=O)CSc1nnc(CCc2ccccc2)n1-c1ccccc1,> 57 µM (inactive)
5,C=CCn1c(COc2ccccc2)nnc1SCC(=O)NCC(=O)OCC,> 57 µM (inactive)
6,O=S(=O)(N1CCOCC1)N1CCN(c2ccccc2F)CC1,> 57 µM (inactive)
7,COCCCNC(=O)CSc1nc2ccc(N3CCOCC3)cc2c(=O)n1CCc1ccccc1,> 57 µM (inactive)
8,Cn1c(=O)c2c(nc(N3CCCCCC3)n2CC(O)COc2ccc(Cl)cc2)n(C)c1=O (stereo not drawn),> 57 µM (inactive)
9,CCOc1cc(C(=O)Nc2ncccn2)cc(OCC)c1OCC,> 57 µM (inactive)
10,Cn1c(/C(C#N)=C2/CCCCCN2)nc2ccccc21,> 57 µM (inactive)
11,COCCn1c(-c2ccc(OC)c(OC)c2)nc2ccccc21,> 57 µM (inactive)
12,c1ccc(-n2ncc3c2ncn2c(C4CCCCC4)nnc32)cc1,> 57 µM (inactive)
13,CN(CCc1ccccn1)S(=O)(=O)c1ccc2c3c(cccc13)C(=O)N2,> 57 µM (inactive)
14,Cc1cc(N2CCCC2)n2nc(C)c(-c3ccccc3)c2n1,> 57 µM (inactive)
15,COc1ccc2nc(NC(=O)c3ccc(Br)s3)sc2c1,> 11.4 µM (inactive)
16,Brc1cccc(-c2nnc3n2CCC3)c1,> 57 µM (inactive)
17,O=C1CC(Cc2ccccc2)C(=O)N1c1ccc(Cl)cn1 (stereo not drawn),> 57 µM (inactive)
18,CCC(C)NC(=O)N[C@@H](CCSC)C(=O)O (stereo partly drawn),> 57 µM (inactive)
19,Cc1ccc2cccc(S(=O)(=O)N3CCN(c4ccccc4F)CC3)c2n1,6.92 µM (active)
20,CC(=O)c1cc2c(cc1N)OCO2,> 57 µM (inactive)
21,CC1Cn2c(nnc2-c2cccs2)S1 (stereo not drawn),> 57 µM (inactive)
22,CN(C)CCCNc1c2c(c(C#N)c3nc4ccccc4n13)CCC2,> 57 µM (inactive)
23,C=CCn1c(=S)[nH]c2nc3c(cc2c1=O)COC(C)(C)C3,> 25.6 µM (inactive)
24,Cc1cc(Cl)c(S(=O)(=O)NCc2cccnc2)cc1OCC(N)=O,> 57 µM (inactive)
25,O=c1oc2cc(O)ccc2cc1-c1ccc(F)cc1,> 57 µM (inactive)

row,Structure (SMILES),Potency
1,CSc1nc(O)c(Cc2ccccc2)c(=O)[nH]1,> 25.6 µM (inactive)
2,c1coc(-c2nc3nc4ccccc4n3nc2-c2ccco2)c1,> 57 µM (inactive)
3,c1c2c(cc3sc(N4CCCCC4)nc13)OCCO2,1.52 µM (active)
4,Cc1ccc(NC(=O)CS(=O)CC(=O)N(c2ccccc2)C(C)C(=O)NC2CCCC2)cc1 (stereo not drawn),> 57 µM (inactive)
5,Cc1cccc(N2CCN(C(=O)c3cc4c(=O)[nH]c5ccccc5c4n3C)CC2)c1C,> 11.4 µM (inactive)
6,CN1CCN(S(=O)(=O)c2ccc(NC(=O)c3ccco3)cc2)CC1,> 57 µM (inactive)
7,Cc1ccsc1C(=O)OCC(=O)c1cc(C)n(CC2CCCO2)c1C (stereo not drawn),0.617 µM (active)
8,CCN(CC)CCCN1C(=O)C(=O)/C(=C(/O)c2c(C)nc3ccccn23)C1c1ccc(C)o1 (stereo not drawn),> 57 µM (inactive)
9,O=C(CSc1nnc(-c2cccs2)n1-c1ccccc1)N1CCN(C(=O)c2ccco2)CC1,> 57 µM (inactive)
10,N#Cc1nc(Cc2ccccc2)oc1NCCc1ccccc1,> 57 µM (inactive)
11,CCCC(=O)Nc1cccc(-c2cn3ccsc3n2)c1,49.6 µM (inactive)
12,COc1ccc(CNC(=O)c2cc3c(=O)n4ccccc4nc3n(CC3CCCO3)c2=N)cc1 (stereo not drawn),> 57 µM (inactive)
13,CCOC(=O)C1CCN(c2ncnc3c2oc2ccc(Br)cc23)CC1,10.6 µM (active)
14,CCOC(=O)CSC1=C(C#N)C(c2ccco2)C(C(=O)OCc2ccccc2)=C(C)N1 (stereo not drawn),> 57 µM (inactive)
15,Cc1ccc(Cc2nc(-c3cccc(C)c3)no2)cc1,> 57 µM (inactive)
16,COc1ccc(-c2cn3ccsc3n2)cc1,4.01 µM (active)
17,Fc1ccc2nc(N3CCCCC3)sc2c1,41.1 µM (inactive)
18,N#Cc1nc(-c2ccc(OCc3ccccc3)cc2)oc1NCCCN1CCOCC1,1.88 µM (active)
19,Cc1nc(-c2ccc(NC(=O)c3cccs3)cc2)cs1,2.04 µM (active)
20,COc1ccc(CC(=O)n2nc(-c3cccnc3)nc2N)cc1,> 57 µM (inactive)
21,O=C(C1CCCO1)N1CCC(c2nc3ccccc3[nH]2)CC1 (stereo not drawn),> 57 µM (inactive)
22,c1ccc(-c2oc3ncnc(N4CCOCC4)c3c2-c2ccccc2)cc1,> 57 µM (inactive)
23,CCOC(=O)c1sc(NC(=O)c2cc(S(=O)(=O)N3CCOCC3)ccc2C)nc1C,> 57 µM (inactive)
24,CC(C)(C)NC(=O)NC(=O)COC(=O)Cn1c(C(F)(F)F)nc2ccccc21,> 57 µM (inactive)
25,N#CC1=C(N)C(C#N)(C#N)[C@H](c2ccsc2)[C@H]2COCC=C12,> 57 µM (inactive)

row,Structure (SMILES),Potency
1,Cc1cc(C)n(C(=O)c2ccc(C)c(S(=O)(=O)N3CCOCC3)c2)n1,> 57 µM (inactive)
2,OCCCN1c2ccccc2Nc2nnc(-c3ccccc3)cc21,6.08 µM (active)
3,Cc1nnc(NC2=NCCCCC2)o1,> 57 µM (inactive)
4,COCC(C)n1c(SCc2ccc(C(=O)OC)o2)nc2ccccc2c1=O (stereo not drawn),> 57 µM (inactive)
5,CN(c1nc2ccccc2n2c(-c3ccco3)nnc12)S(=O)(=O)c1ccccc1,> 57 µM (inactive)
6,Cc1cc(C)c(C#N)c(SCc2ccccc2C(=O)O)n1,> 57 µM (inactive)
7,O=C(Nc1cnn(Cc2ccc(Cl)cc2)c1)C1CCCC1,> 57 µM (inactive)
8,CCN(CC)S(=O)(=O)c1ccc2nc(CSc3nnnn3-c3ccc(O)cc3)[nH]c2c1,> 57 µM (inactive)
9,Cc1ncc(CC(=O)n2cc(C(=O)c3cc(Cl)ccc3O)cn2)s1,> 57 µM (inactive)
10,CC(C(=O)O)N1C(=O)c2cccc3cccc1c23 (stereo not drawn),36.6 µM (inactive)
11,O=C(CN1CCN(c2ccccn2)CC1)NCc1cccs1,> 57 µM (inactive)
12,COC(=O)Cc1nc2ccccc2[nH]1,> 57 µM (inactive)
13,CCOc1nc(-c2ccc(OC)cc2)ccc1-c1noc(-c2cc(OC)c(OC)c(OC)c2)n1,> 57 µM (inactive)
14,CCn1c(SCC(=O)Nc2nc3ccc(OC)cc3s2)nnc1-c1ccoc1C,> 57 µM (inactive)
15,Cn1c(SCc2c(F)cccc2Cl)nnc1-c1cnccn1,> 57 µM (inactive)
16,CN(C(=O)CSc1nnnn1-c1ccccc1)C1CCCCC1,> 57 µM (inactive)
17,CCOC(=O)c1cc(-c2nnc(-c3cc(OC)c(OC)c(OC)c3)o2)c(C)nc1C,> 57 µM (inactive)
18,Cn1c(C(=O)NCCN2CCc3ccccc3C2)cc2c(=O)[nH]c3ccccc3c21,9.21 µM (active)
19,CNC(=O)C1CC(=O)N(Cc2ccc3c(c2)OCO3)C(=Nc2ccc(F)cc2)S1 (stereo not drawn),> 57 µM (inactive)
20,COC(=O)CCSc1nccn1Cc1ccccc1,> 57 µM (inactive)
21,Cn1c(=O)c2c(n(Cc3ccccc3)c1=O)NC(=O)C2CC(=O)N1CCc2ccccc2C1 (stereo not drawn),> 57 µM (inactive)
22,CCCOc1ccc(CN(CCO)CCO)cc1C(=O)OC,> 57 µM (inactive)
23,CCn1c(=N)n(CC(=O)c2cccc(OC)c2)c2ccccc21,38.1 µM (inactive)

# Source: PubChem BioAssay AID361 (National Center for Advancing Translational Sciences (NCATS), 2006)
